Compound activity as filed in PubChem.
The list is not random: actives were taken first. Their share in the collection is about 2.4%.
L929 necroptosis: L929 zVAD cell death inhibition | hit rate 0.38% among 220,000 | AID 1377 | L929 zVAD necroptosis rescue, ATP luminescence, 24 h; with zVAD 60 µM | viability rescue, % at 10 µM;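 active = activation, scaled between plate controls, above about 75%, limit read from the data; inactive = activation under that limit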
PKD1 inh: blocks activity of human protein kinase D1; Q15139; PKD1 kinase fluorescence polarization assay; inhibition, % (concentration not given with the values); hit rate 0.056% among 200,000; AID 797; in the data active = inhibition above about 50%
Target sequence (Q15139 whole entry, looked up): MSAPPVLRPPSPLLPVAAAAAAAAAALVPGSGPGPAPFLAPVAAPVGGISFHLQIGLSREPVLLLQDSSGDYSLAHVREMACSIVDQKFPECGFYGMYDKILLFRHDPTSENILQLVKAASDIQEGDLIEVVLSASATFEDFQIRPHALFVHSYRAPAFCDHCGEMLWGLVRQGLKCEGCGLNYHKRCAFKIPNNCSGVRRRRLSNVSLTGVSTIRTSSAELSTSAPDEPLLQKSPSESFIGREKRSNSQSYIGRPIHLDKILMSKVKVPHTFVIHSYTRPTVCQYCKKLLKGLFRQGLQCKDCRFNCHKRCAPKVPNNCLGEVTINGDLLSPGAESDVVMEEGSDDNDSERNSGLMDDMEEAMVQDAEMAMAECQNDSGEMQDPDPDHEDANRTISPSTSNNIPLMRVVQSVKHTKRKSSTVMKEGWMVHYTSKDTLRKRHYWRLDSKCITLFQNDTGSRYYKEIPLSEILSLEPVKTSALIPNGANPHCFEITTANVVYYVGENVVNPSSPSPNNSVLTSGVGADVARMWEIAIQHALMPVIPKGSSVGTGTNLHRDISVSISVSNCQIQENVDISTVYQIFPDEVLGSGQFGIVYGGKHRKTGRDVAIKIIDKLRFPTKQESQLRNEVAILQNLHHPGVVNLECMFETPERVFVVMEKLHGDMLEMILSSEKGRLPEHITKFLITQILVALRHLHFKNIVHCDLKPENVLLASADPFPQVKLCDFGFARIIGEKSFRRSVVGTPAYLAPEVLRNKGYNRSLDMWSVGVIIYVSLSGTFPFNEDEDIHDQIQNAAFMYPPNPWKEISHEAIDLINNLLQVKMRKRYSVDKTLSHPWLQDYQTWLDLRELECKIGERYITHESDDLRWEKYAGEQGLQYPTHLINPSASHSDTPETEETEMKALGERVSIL
WT yeast gro inh: growth inhibition of WT yeast, mitochondrial fusion screen; mitochondrial fusion phenotypic screen, WT strain; inhibition, % at 10 µM; hit rate 2.1% among 190,000; AID 1362; in the data active = inhibition above about 58%; tested in S. cerevisiae
TNF necrop inh: blocks TNF-alpha induced death of Jurkat FADD-/- cells. hit rate 0.068% among 220,000. activation (protection from cell death), % at 10 µM. AID 463075. Jurkat FADD-/- TNF necroptosis rescue, ATP luminescence, 24 h; 0 = TNF only, 100 = no-TNF cells;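 active = activation, meaning protection from cell death, of at least 50% relative to plate controls; inactive = activation below 50%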;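 also: necroptosis triggered by 40 ng/mL TNF-alpha added together with compound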
PERK inhibitor: human PERK inhibition, primary cell-based screen; Q9NZJ5; CHO PERK-DD fusion, SEAP luminescence translation reporter; inhibition, % at 5.6 µM; hit rate 0.17% among 220,000; AID 1416;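 active = inhibition above the mean inhibition of all tested compounds plus 3 SD, set separately per screening campaign, cut at about 2.9% in these data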;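 also: PERK kinase domain activated by AP20187 dimerizer at 100 nM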
DTT redox prof: compounds producing H2O2 with reducing agent – biochemical, NIH compound library profiling, artefact control for MLSCN library redox annotation, primary screen; hit rate 0.03% among 200,000; activation, % at 10 µM; DTT-dependent redox cycling H2O2, phenol red/HRP absorbance; 100% = 100 µM peroxide control, 0% = buffer;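 active = activation of at least 50% relative to the plate's high and low controls in the primary single-dose screen; inactive = activation below 50%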;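 also: compound incubated with DTT at 0.8 mM final as the reducing agent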
zVAD necrop conf: confirmed blocker of zVAD induced death in L929 cells | L929 zVAD-induced necroptosis rescue, ATP luminescence, 24 h | hit rate 16% among 760 | shares compounds with L929 necroptosis | activation (protection from necroptosis), % at 10 µM;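 active = mean protection from necroptosis of at least 50% over duplicate tests; inactive = mean protection below 50%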
Of the large screens only hits and unclear results are named; the others gave an inactive call (follow-up assays come after a bar, where shown); ! = a repeat was not active.

O=[N+]([O-])c1ncn(Cc2ccccc2Cl)n1	L929 necroptosis 88, TNF necrop inh 83 | zVAD necrop conf inactive
c1ccc(-n2cnc3cc(NCc4cccs4)ccc32)cc1	L929 necroptosis 85 | zVAD necrop conf inactive
CC(=O)n1nc(-c2ccccc2)nc1NCc1cccs1	L929 necroptosis 86 | zVAD necrop conf inactive
O=C(Nc1nc2c(s1)CN(Cc1ccccc1)CC2)C1CCC1	none
CN(C)c1ccc(N=Nc2ccccc2C(=O)OCC(=O)NC2CCCC2)cc1	none
CCC(=O)Nc1ccc2c(c1)ncn2-c1ccc(C)cc1	L929 necroptosis 84 | zVAD necrop conf inactive
O=[N+]([O-])c1ccc(/C=N/Nc2ncc(-c3ccccc3)cn2)cc1	L929 necroptosis 79 | zVAD necrop conf inactive
CCN(CC)P(=O)(Nc1ccccc1Br)c1ccc(N(C)C)cc1NC(=O)c1ccco1 (stereo not drawn)	none
COc1ccccc1CNC(=O)C1CCC(CNc2c(N3CCC(C)CC3)c(=O)c2=O)CC1 (stereo not drawn)	none (no result: PKD1 inh, WT yeast gro inh, DTT redox prof)
Cc1ccc(NC(=O)ON=C2CCCC2)cc1	none
Cc1ccc(NC(=O)C(=Cc2ccc(C(=O)O)cc2)C(=O)Nc2ccc(C)cc2C)c(C)c1	L929 necroptosis 85 (no result: PKD1 inh, WT yeast gro inh, DTT redox prof) | zVAD necrop conf inactive
CCCCCc1nnc(NC(=O)Cn2cnc3ccccc3c2=O)s1	none
CCOC(CNC(=O)c1ccc2c(c1)ncn2-c1ccc(F)c(F)c1)OCC	L929 necroptosis 78 | zVAD necrop conf inactive
Cc1ccc(/C=C2/SC(=S)N(CC(=O)Nc3ncc(Cc4ccc(C)cc4)s3)C2=O)cc1	L929 necroptosis 75 | zVAD necrop conf inactive
COc1ccc(-n2cnc3ccccc32)cc1	L929 necroptosis 80 | zVAD necrop conf inactive
COc1ccc(/C=C/c2nc(-c3ccccc3O)n[nH]2)cc1OC	L929 necroptosis 81 | zVAD necrop conf inactive
c1ccc2c(c1)[nH]c1c3ccccc3sc21	none (no result: PKD1 inh, WT yeast gro inh, DTT redox prof)
O=C(C[n+]1ccc(-c2nnc3n2CCCCC3)cc1)c1ccc(Cl)cc1	none (no result: PKD1 inh, WT yeast gro inh, DTT redox prof)
Brc1csc(/C=N/Nc2nc3ccccc3s2)c1	L929 necroptosis 76 | zVAD necrop conf inactive
COc1cc(/C=N/Nc2nc3ccccc3s2)cc([N+](=O)[O-])c1O	L929 necroptosis 76 (no result: PKD1 inh, WT yeast gro inh, DTT redox prof) | zVAD necrop conf inactive
CCOC(=O)C1=C(C)N=C2SC=C(C)N2C1c1ccc(OC)cc1 (stereo not drawn)	none
O=C(O)C1OC2OC3(CCCCC3)OC2C2OC3(CCCCC3)OC12 (stereo not drawn)	none
S=C(NCC1CCCO1)NC1CCCCC1 (stereo not drawn)	none
O=[N+]([O-])c1ncn(Cc2c(Cl)cccc2Cl)n1	L929 necroptosis 94, TNF necrop inh 96 | zVAD necrop conf inactive
CCCc1nn(C)c2c(=O)[nH]c(-c3cc(S(=O)(=O)Nc4ccc(NC(C)=O)cc4)ccc3OCC)nc12	none (no result: PKD1 inh, WT yeast gro inh, DTT redox prof)
CCC(=O)Nc1ccc2c(c1)ncn2-c1ccc(OC)cc1	L929 necroptosis 81 | zVAD necrop conf inactive
COCC(=O)n1nc(-c2ccccc2)nc1NCc1ccccc1	L929 necroptosis 86 | zVAD necrop conf inactive
O=C(COc1ccccc1Br)Nc1ccccc1C(F)(F)F	none
CCOC(=O)C1CCN(C(=O)C(CC)c2ccccc2)CC1 (stereo not drawn)	none
O=C(CCl)N1c2ccccc2OCC1c1ccccc1 (stereo not drawn)	L929 necroptosis 90 | zVAD necrop conf inactive
CCC(=O)n1nc(-c2ccc(OC)cc2)nc1NCc1cccs1	L929 necroptosis 76 | zVAD necrop conf inactive
O=C(Nc1ccc(-c2nnn(CC(=O)N3CCN(C(=O)c4ccco4)CC3)n2)cc1)c1ccccc1F	none
CCOC(=O)c1ccc(S(=O)(=O)Nc2cc(C(=O)O)ccc2Cl)cc1	none
CCC(=O)Oc1c(S(=O)(=O)c2ccc(C)cc2)c(C)nn1C(C)(C)C	none
O=C(O)CCn1nnc2ccccc21	none (no result: PKD1 inh, WT yeast gro inh, DTT redox prof)
O=C(Cn1nnc(-c2ccc(NC(=O)c3ccccc3F)cc2)n1)NCc1ccc(F)cc1	L929 necroptosis 84 (no result: PKD1 inh, WT yeast gro inh, DTT redox prof) | zVAD necrop conf inactive
O=C(Cc1ccccc1)NNC(=O)c1ccccc1C(=O)O	none (no result: PKD1 inh, WT yeast gro inh, DTT redox prof)
CC(=O)NCCn1c(SCc2cccc([N+](=O)[O-])c2)nc2ccccc2c1=O	none
O=C(/C(=C/c1ccc(Cl)cc1)c1nc2ccccc2[nH]1)c1ccccc1	L929 necroptosis 107 | zVAD necrop conf inactive
O=C(Nc1nccs1)c1cccc(N2C(=O)C3C4C=CC(C4)C3C2=O)c1 (stereo not drawn)	L929 necroptosis 78 (no result: DTT redox prof) | zVAD necrop conf inactive
COC(CNC(=O)c1ccc2c(c1)ncn2-c1ccc(F)c(F)c1)OC	L929 necroptosis 77 | zVAD necrop conf inactive
O=C(COc1cccc(Cl)c1)Nc1ccc2c(c1)CCC2	none
O=[N+]([O-])c1ccc2c(c1)ncn2-c1ccccc1	L929 necroptosis 83 | zVAD necrop conf inactive
O=c1[nH]c2c(s1)C(c1ccccc1)C1C3CCC(C3)C1S2 (stereo not drawn)	none
Cc1ccc(-n2cnc3cc(NCc4cccs4)ccc32)cc1	none
COC(CNC(=O)c1ccc2c(c1)ncn2-c1cccc(F)c1)OC	L929 necroptosis 76 | zVAD necrop conf inactive
O=C(Nc1nccs1)c1ccc(N2C(=O)[C@@H]3[C@H](C2=O)[C@H]2C=C[C@@H]3C2)cc1	L929 necroptosis 79 (no result: PKD1 inh, WT yeast gro inh, DTT redox prof) | zVAD necrop conf inactive
COc1ccc(-n2cnc3cc(NCc4ccccn4)ccc32)cc1	L929 necroptosis 78 | zVAD necrop conf 66
O=C(Nc1ccc(-c2noc(COc3ccccc3Cl)n2)cc1)c1ccco1	L929 necroptosis 98 | zVAD necrop conf inactive
Cc1cc(CN(C)C)c(O)c(C2(C)CCCCC2)c1	none
Cn1c(=O)c2[nH]c(N3CCN(c4ccccn4)CC3)nc2n(C)c1=O	L929 necroptosis 75 | zVAD necrop conf inactive
Cc1ccnc(NC(=O)C2COc3ccccc3O2)c1 (stereo not drawn)	none
O=[N+]([O-])c1ccc(/C=N/NC(=S)Nc2ccc(Cl)cc2Cl)s1	none (no result: PKD1 inh, WT yeast gro inh, DTT redox prof)
Cn1cccc1-c1nc2ccccc2[nH]1	none (no result: PKD1 inh, WT yeast gro inh, DTT redox prof)
COC(CNC(=O)c1ccc2c(c1)ncn2-c1ccc(F)cc1F)OC	none
C(=N\Nc1ncnc2nc[nH]c12)/c1cccs1	L929 necroptosis 77 | zVAD necrop conf inactive
O=C(Nc1cccc(Cl)c1)Nc1nccs1	L929 necroptosis 82! | zVAD necrop conf inactive
CCn1c(NC(=O)c2cccs2)nc2ccccc21	L929 necroptosis 81 | zVAD necrop conf inactive
COCCn1c(C)cc(/C=C2/NC(=O)N(c3ccc(Cl)cc3)C2=O)c1C	none
CCOC(=O)C1=C(C)NC(C)=C(C(=O)OCC)C1c1ccc(Br)o1	none
Nc1[nH]nc2nc(N3CCOCC3)nc(-c3ccccc3)c12	L929 necroptosis 92 | zVAD necrop conf inactive
COc1ccc(C(=O)Nc2ccc(-c3nnn(CC(=O)NCc4ccco4)n3)cc2)cc1	L929 necroptosis 77 (no result: PKD1 inh, WT yeast gro inh, DTT redox prof) | zVAD necrop conf inactive
Clc1ccc(Cn2c(-c3cccnc3Cl)nc3ccccc32)c(Cl)c1	none
